# Source: PubChem BioAssay (NCATS)
# Results filed as inconclusive are left out. Values without a mark were called inactive. The source made the active and inactive calls. Calls come from the whole dose curve; as a rule, active = well fitted cell-killing curve with a large enough effect; inconclusive = small, poorly fitted or top-dose-only effect, or effect the other way; inactive = no such curve, though single readings can be large or run the other way.
# Test: Quantitative High-Throughput drug screen in 47 multiple myeloma cell lines against the NCATS MIPE library collection: ARD_JJKsccE7 cell viability assay (AID 1918929)
# Details: ARD myeloma cell line viability, CellTiter-Glo, 48 h; series mostly up to 45.8 µM; viability: at the top concentration
# Description: PI: Beverly A. Mock Ph.D.
# Laboratory of Cancer Biology and Genetics,
# Center for Cancer Research, National Cancer Institute,
# National Institute of Health, Bethesda, Maryland
# Drug resistance and disease progression are common in multiple myeloma (MM) patients, underscoring the need for new therapeutic combinations. […] We hypothesized that effective combinations would reduce MYC expression and enhance p16 activity. […] These preclinical data identify potentially useful drug combinations for evaluation in drug-resistant MM and reveal potential mechanisms of combined drug sensitivity.
# Described herein is the primary MIPE qHTS used to cherrypick compounds. Validated compounds were then further tested for potential synergistic activiy.
# [1] Peat TJ, Gaikwad SM, Dubois W, Gyabaah-Kessie N, Zhang S, Gorjifard S, Phyo Z, Andres M, Hughitt VK, Simpson RM, Miller MA, Girvin AT, Taylor A, Williams D, D'Antonio N, Zhang Y, Rajagopalan A, Flietner E, Wilson K, Zhang X, Shinn P, Klumpp-Thomas C, McKnight C, Itkin Z, Chen L, Kazandijian D, Zhang J, Michalowski AM, Simmons JK, Keats J, Thomas CJ, Mock BA. Drug combinations identified by high-throughput screening promote cell cycle transition and upregulate Smad pathways in myeloma. Cancer Lett. 2023 Aug 1;568:216284. doi: 10.1016/j.canlet.2023.216284. Epub 2023 Jun 24. PMID: 37356470; PMCID: PMC10408729.
# SEQUENCE No. (e.g., 1, 2, 3, etc.); […] (e.g., Cells, Incubation, Reagent, etc.); VALUE and DESCRIPTION.
# 1; Cells; 5 uL; white, solid bottom 1536-well Greiner assay plate.
# 2; Compounds; 23 nL; Kalypsis pin tool (Wako USA) equipped with a 1536-well pin head to transfer to the assay plates.
# 3; Incubation; 48 hours; 37C incubation.
# 4; Reagent;5uL; CellTiter Glo (Promega).
# 5; Detector; 425V; Luminescence; Viewlux PerkinElmer.
# NOTES (numbers refer to Sequence numbers above)
# 1. The cell-based screening methods employed in this study were like those previously published. Briefly, the corresponding myeloma cell lines were screened in 1,536-well plates with 500 cells, 5-uL per well for inhibition of cell viability (assessed by measuring ATP levels with CellTiterGlo).
# 2. NCATS MIPE 4.0 library of approved and investigational drugs were added using the Kalypsis pin tool. Wells treated with DMSO only for 100% viability and media only wells for 0% viability were used as controls.
# 3. The assay plates were covered and incubated for 48 hours in a 37C, 5% CO2 incubator with controlled humidity.
# 4. After 48 hours, CellTilter-GloTM luminescent substrate mix (Promega) reagent was added to the assay plate and plates we incubated for 5 min at room temperature.
# 5. Signal was measured as median relative luminescence units on a ViewLux (PerkinElmer) multiplate reader.
# [1] Heske CM, Davis MI, Baumgart JT, Wilson K, Gormally MV, Chen L, Zhang X, Ceribelli M, Duveau DY, Guha R, Ferrer M, Arnaldez FI, Ji J, Tran HL, Zhang Y, Mendoza A, Helman LJ, Thomas CJ. Matrix Screen Identifies Synergistic Combination of PARP Inhibitors and Nicotinamide Phosphoribosyltransferase (NAMPT) Inhibitors in Ewing Sarcoma. Clin Cancer Res. 2017 Dec 1;23(23):7301-7311. doi: 10.1158/1078-0432.CCR-17-1121. Epub 2017 Sep 12. PMID: 28899971; PMCID: PMC6636827.
# Potency is the fitted concentration of half-maximal effect.
Compound,viability,Potency
O=S(=O)(O)c1ccc2cc(N=Nc3cc(S(=O)(=O)O)c4cccnc4c3O)ccc2c1,108%,–
Cc1cccc(Nc2nc(N[C@@H]3CCCC[C@H]3N)ncc2C(N)=O)c1,–,20.9 µM (active)
CCOC(=O)N1CCN([N+]([O-])=NOc2cc(ON=[N+]([O-])N3CCN(C(=O)OCC)CC3)c([N+](=O)[O-])cc2[N+](=O)[O-])CC1,–,0.0526 µM (active)
CC1=C(C(=O)Nc2cc3cn[nH]c3cc2F)C(c2ccc(C(F)(F)F)cc2)CC(=O)N1 (stereo not given),130%,–
C[C@H](c1ccc(F)cc1CCCC(=O)O)N(c1cc(F)ccc1F)S(=O)(=O)c1ccc(Cl)cc1,121%,–
CC1=C(CC(=O)O)c2cc(F)ccc2C1=Cc1ccc(S(C)=O)cc1 (stereo not given),–,11.8 µM (active)
O=C(O)C1=CO[C@@H](O[C@@H]2O[C@H](CO)[C@H](O)[C@H](O)[C@H]2O)[C@@H]2C(CO)=CC[C@H]12,153%,–
CC=C1C2C=C(C)CC1(N)c1ccc(=O)[nH]c1C2 (stereo not given),142%,–
CC=C(C(=CC)c1ccc(O)cc1)c1ccc(O)cc1,–,23.5 µM (active)
CNc1nc(-c2ccc3c(N)n[nH]c3c2)cc(N2C[C@@H](C(=O)NC3CCCCC3)CC[C@@H]2C)n1,–,8.33 µM (active)
N[C@@H](CC(=O)N1CCn2c(nnc2C(F)(F)F)C1)Cc1cc(F)c(F)cc1F,134%,–
Cc1cc(-c2ncc(CC(=O)Nc3ccc(-c4cnccn4)cn3)cc2C)ccn1,–,9.35 µM (active)
CC(C)CNc1ccnc(NCc2csc(-c3ccccc3)n2)n1,–,5.9 µM (active)
CC1(C)C(N(O)C(=O)Nc2ccc(Cl)cc2)N(c2ccc(Cl)cc2)C(=O)N1CC(=O)NN=CC=Cc1ccc([N+](=O)[O-])o1 (stereo not given),127%,–
CCCCC[C@H](O)C=C[C@H]1[C@H](O)CC(=O)[C@H]1CC=CCCCC(=O)O,150%,–
NCC1CCC(C(=O)O)CC1 (stereo not given),136%,–
CC(C)CN(C[C@@H](O)[C@H](Cc1ccccc1)NC(=O)O[C@H]1CO[C@H]2OCC[C@H]21)S(=O)(=O)c1ccc(N)cc1,123%,–
COc1ccc(-c2cc(=O)c3c(O)cc(O[C@@H]4O[C@H](CO[C@@H]5O[C@@H](C)[C@H](O)[C@@H](O)[C@@H]5O)[C@@H](O)[C@H](O)[C@@H]4O)cc3o2)cc1O,137%,–
COc1cc2nc(-c3cc(F)ccc3O)nc(N[C@@H]3CNC[C@@H]3C(C)(C)O)c2cc1OC,–,6.62 µM (active)
O=C(CC12CC3CC(CC(C3)C1)C2)Nc1cccc2nc(NCCNCCO)ccc12,–,18.7 µM (active)

Compound,viability,Potency
C[C@@H]1O[C@@H](O[C@H]2CC[C@@]3(C)[C@H](CC[C@@H]4[C@H]3C[C@@H](O)[C@]3(C)[C@@H](C5=CC(=O)OC5)CC[C@]43O)C2)C[C@H](O)[C@@H]1O[C@H]1C[C@H](O)[C@H](O[C@H]2C[C@H](O)[C@@H](O)[C@@H](C)O2)[C@H](C)O1 (stereo in doubt),–,0.121 µM (active)
COc1cc2c(cc1OC)CC(=O)N(CCCN(C)C[C@H]1Cc3cc(OC)c(OC)cc31)CC2,–,16.6 µM (active)
CS(=O)(=O)c1ccc(C2=C(c3ccccc3)C(=O)OC2)cc1,127%,–
Cc1cc(OCCCS(C)(=O)=O)cc(C)c1-c1cccc(COc2ccc3c(c2)OC[C@H]3CC(=O)O)c1,110%,–
O=c1cc(-c2ccc(O)c(O)c2)oc2cc(O)cc(O)c12,113%,–
C#C[C@]1(O)CC[C@H]2[C@H]3CCc4cc(OC)ccc4[C@H]3CC[C@@]21C,–,23.5 µM (active)
C=CCc1cccc(C=NNC(=O)CN2CCN(Cc3ccccc3)CC2)c1O,–,9.35 µM (active)
CCC(C)SSc1ncc[nH]1 (stereo not given),–,5.26 µM (active)
COc1ccc2c(c1)CC[C@H]1[C@@H]2CC[C@]2(C)[C@@H](NCCCCCCN3C(=O)C=CC3=O)CC[C@H]12,151%,–
CN(C)CCOc1ccc(C(=C(CCCl)c2ccccc2)c2ccccc2)cc1,108%,–
O=C(O)c1nc(=O)[nH]c(=O)[nH]1,96.5% [at 23.2 µM],–
C[C@@H]1C[C@H]2[C@@H]3CCC4=CC(=O)C=C[C@]4(C)[C@@]3(F)[C@@H](O)C[C@]2(C)[C@@]1(O)C(=O)CO,–,0.0093 µM (active)
CN1CCN2c3ncccc3Cc3ccccc3C2C1 (stereo not given),132%,–
CN(C)CCOc1ccc(-c2nc(-c3ccc4c(c3)CCC4=NO)c(-c3ccncc3)[nH]2)cc1,–,23.5 µM (active)
O=C(O)Cc1cccc(OCCCN(Cc2cccc(C(F)(F)F)c2Cl)CC(c2ccccc2)c2ccccc2)c1,143%,–
O=c1[nH]c(=O)n([C@H]2C[C@@H](O)[C@@H](CO)O2)cc1C(F)(F)F,–,1.32 µM (active)
CCOC(=O)[C@H]1O[C@H]1C(=O)N[C@@H](CC(C)C)C(=O)NCCC(C)C,126%,–
Cc1c(-c2cccc3c(CCCOc4cccc5ccccc45)c(C(=O)O)n(Cc4cccnc4)c23)c(COc2ccc(N3CCN([S+](=O)([O-])N(C)C)CC3)cc2)nn1C,97.6%,–
COc1ccc2cc1Oc1ccc(cc1)C[C@H]1c3cc(c(OC)cc3CCN1C)Oc1c(OC)c(OC)cc3c1[C@H](C2)N(C)CC3,–,6.62 µM (active)
CN1C(=O)C(Cc2c[nH]c3ccccc23)NC1=S (stereo not given),115%,–
